Results: ChEMBL document CHEMBL4808148, “HDAC6 screening dataset using tau-based substrate in an enzymatic assay yields selective inhibitors and activators” (2021)
In all, about 5,600 compounds went through this assay and about 150 (2.7%) showed an effect of 50% or more. For the sample, strong results were picked, then their nearest neighbours and some compounds at random.

Experiments:
[1] = target: T1, Protein deacetylase HDAC6 (Homo sapiens) (UniProt Q9UBN7); conditions: at 10 µM
T1 sequence (whole entry): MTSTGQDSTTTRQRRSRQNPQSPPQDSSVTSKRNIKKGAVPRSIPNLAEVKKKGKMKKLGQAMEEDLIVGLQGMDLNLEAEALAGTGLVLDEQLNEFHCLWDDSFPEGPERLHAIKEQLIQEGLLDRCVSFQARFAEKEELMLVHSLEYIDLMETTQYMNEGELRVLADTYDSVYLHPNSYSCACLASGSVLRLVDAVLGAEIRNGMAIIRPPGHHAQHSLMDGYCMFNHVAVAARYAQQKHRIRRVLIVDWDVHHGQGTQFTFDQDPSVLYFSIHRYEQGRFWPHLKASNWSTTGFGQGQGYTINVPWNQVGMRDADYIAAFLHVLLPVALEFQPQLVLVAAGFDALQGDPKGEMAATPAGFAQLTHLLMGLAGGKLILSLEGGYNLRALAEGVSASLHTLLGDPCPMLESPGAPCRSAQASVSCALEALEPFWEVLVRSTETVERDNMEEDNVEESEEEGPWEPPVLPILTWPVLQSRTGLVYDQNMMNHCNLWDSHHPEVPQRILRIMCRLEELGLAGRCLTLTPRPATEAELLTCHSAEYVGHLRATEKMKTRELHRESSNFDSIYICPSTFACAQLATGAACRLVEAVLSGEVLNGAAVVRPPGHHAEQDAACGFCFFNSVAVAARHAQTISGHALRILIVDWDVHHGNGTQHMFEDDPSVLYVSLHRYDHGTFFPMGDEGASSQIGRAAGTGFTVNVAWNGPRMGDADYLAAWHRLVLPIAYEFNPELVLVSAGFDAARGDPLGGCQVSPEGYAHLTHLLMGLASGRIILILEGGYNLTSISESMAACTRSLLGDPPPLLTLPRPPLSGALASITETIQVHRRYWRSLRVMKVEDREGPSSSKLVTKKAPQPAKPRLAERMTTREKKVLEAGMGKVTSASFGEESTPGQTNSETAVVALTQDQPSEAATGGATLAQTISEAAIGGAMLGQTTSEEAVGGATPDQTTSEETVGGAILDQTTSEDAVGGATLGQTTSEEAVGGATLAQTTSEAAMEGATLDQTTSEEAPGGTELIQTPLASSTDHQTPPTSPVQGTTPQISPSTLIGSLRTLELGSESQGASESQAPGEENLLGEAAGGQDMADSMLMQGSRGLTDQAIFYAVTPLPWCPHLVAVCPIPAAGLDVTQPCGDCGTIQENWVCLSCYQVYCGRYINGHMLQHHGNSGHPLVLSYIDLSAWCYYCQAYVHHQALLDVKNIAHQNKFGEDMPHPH

[2] = target: Protein deacetylase HDAC6 (Homo sapiens) (UniProt Q9UBN7); conditions: at 10 µM; remark: listed apart in the source

CCC(CC)Nc1nc(C)c(-c2ccc(OC(F)(F)F)cc2OC)nc1OC
inhibition [1]: -3.03%

O=C(O)CCn1c2c(c3ccccc31)C[C@H](NS(=O)(=O)c1ccc(F)cc1)CC2
inhibition [1]: 0.51%

O=C(O)Cc1cc2ccccc2nc1C(=O)O
inhibition [1]: 6.45%

Nc1n[nH]c2nc3ccccc3nc12
inhibition [1]: 33.5%

CC[C@@H](Nc1c(Nc2cccc(C(=O)N(C)C)c2O)c(=O)c1=O)c1ccc(C)o1
inhibition [1]: -5.03%

COLISTIMETHATE SODIUM, CHEMBL1201441
inhibition [2]: 0.02%

O=C(Nc1ccc2[nH]ccc2c1)c1ccccc1
inhibition [1]: 49.3%

Oc1cc(O)cc(/C=C/c2ccc(O)c(O)c2)c1
inhibition [1]: 74%

O=C(CCCCCN1C(=O)c2cccc3cccc(c23)C1=O)NO
inhibition [1]: 98.7%

O=C(NCc1ccc(F)cc1)N1CCN2C(=O)OC(c3ccccc3)(c3ccccc3)C2C1 (stereo not given)
inhibition [1]: -3.2%

NC(=O)c1ccc2[nH]ccc2c1
inhibition [1]: -7.83%

Nc1ccc(/N=N/c2ccccc2)c(N)n1
inhibition [1]: 78.3%

O=C(O)/C=C/c1ccc(O)cc1
inhibition [1]: -0.48%

CC1CCc2c(cc(Br)c(F)c2Br)N1C=O (stereo not given)
inhibition [1]: 3.01%

Cc1ccc(-c2ccc(C)cn2)nc1
inhibition [1]: 70.4%

CC(C)(C)C(O)/C=C/c1ccc2c(c1)OCO2 (stereo not given)
inhibition [1]: 8.28%

COc1ccc(-c2c(C)c(C(=O)NN3CCCCC3)nn2-c2ccc(Cl)cc2Cl)cc1
inhibition [1]: 3.52%

CC(C)C[C@@H](NC(=O)OCC1c2ccccc2-c2ccccc21)C(=O)O
inhibition [1]: 3.37%

CCN(c1ccccc1)c1cc(NC)[n+](C)c(C)n1
inhibition [1]: -1.77%

O=C1[C@@H]2[C@H]3CC[C@H](C3)[C@@H]2C(=O)N1CCCCN1CCN(c2ncccn2)CC1
inhibition [1]: 6.98%

COCCOCCOc1ccc(C2=N[C@@](C)(C(=O)O)CS2)c(O)c1
inhibition [1]: -6.58%

O=C1c2cccc(O)c2C(=O)c2c(O)cccc21
inhibition [1]: -4.52%

CNC(=O)c1cc2c(cn1)[nH]c1ccccc12
inhibition [1]: 15.7%

Oc1ccc(OCc2ccccc2)cc1
inhibition [1]: 87%

COc1c(C)cnc(Cn2cc(C#CCC(C)(C)O)c3c(Cl)nc(N)nc32)c1C
inhibition [1]: 0.42%
